11 molecules from article PMC5540273 (PLoS ONE, 2017) can be followed below.

SMILES strings stand for the structures.
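Further: KINOMEscan kinase panel screen.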

The test system of the experiment is DAPK1. Particulars: concentration: 1 μM, replicates: in singlicate; n = 1.
Regarding `CN(C)S(=O)(=O)c1cc(-c2ccc3nccc(-c4cccc(S(N)(=O)=O)c4)c3c2)cnc1N` [GSK1669921], the “%Inh” value came out at 0%.

As for `CCS(=O)(=O)c1ccc(OC)c(Nc2nccc(-c3c(-c4cccc(NC(=O)c5c(F)cccc5F)c4)nn4ncccc34)n2)c1` [GSK326180], the “%Inh” value was determined as 9%.

For `COc1cc(Nc2nccc(N3CCC(NC(=O)c4cc5ccccc5s4)C3)n2)cc(OC)c1OC` (centres unmarked) [GSK1379760], the “%Inh” value is on record as 54%.

Consider `Cc1ccc(F)c(C(=O)Nc2cccc(-c3nn4ccccc4c3-c3ccnc(Nc4cccc(F)c4)n3)c2)c1F` [GSK361061], for which the “%Inh” value stood at 0%.

As for `Clc1ccc(-c2nn3ncccc3c2-c2ccnc(Nc3ccc4c(c3)OCCO4)n2)cc1` [GW829116], the “%Inh” value is on record as 0%.

For `CCCCc1nn2ncccc2c1-c1ccnc(Nc2ccc(N3CCN(C)CC3)cc2)n1` [GW684941], the “%Inh” value turned out to be 0%.

Regarding `CCn1c(-c2nonc2N)nc2c(C#CC(C)(C)O)ncc(OCCCCN)c21.O=C(O)C(F)(F)F.O=C(O)C(F)(F)F` [GSK507274], the “%Inh” value is given as 28%.

As to `O=C(NC1CCN(c2ccnc(Nc3ccc(F)cc3)n2)C1)c1cc2ccccc2s1` (centres unmarked) [GSK1379716], the “%Inh” value was 19%.

Consider `COc1cc2c(cc1OCCN1CCNCC1)ncc1c3ccc(C#N)cc3[nH]c21`, for which the “%Inh” value is given as 14%.

For `COc1cc(Nc2nccc(N3CCC(NC(=O)Nc4cccc(C(C)=O)c4)C3)n2)cc(OC)c1OC` (centres unmarked) [GSK1379753], the “%Inh” value stood at 5%.

In the case of `O=C(Nc1cccc(-c2nn3ccccc3c2-c2ccnc(Nc3cccc(C(F)(F)F)c3)n2)c1)c1c(F)cccc1F` [GSK292658], the “%Inh” value turned out to be 0%.
